{"source": "PubChem BioAssay AID1159580", "about": "(chemical genetic matrix, 2015)", "experiment": "chemical genetic growth profiling, strain panel (AID 1159580);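 note: tested at 20 µM; growth read once vehicle control cultures reached saturation at 30 °C; 1 = growth at the plate median or of vehicle wells; lower values mean less growth of the strain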", "conditions": "S. cerevisiae deletion strains, growth OD", "note": "Several values for one entry are separate records, joined by “and”; a condition that tells them apart may be missing. Equal values may be shown once. Among all 5,500 compounds or so, about 2,000 (36%) were called active. Another 18% or so got no clear call; they are omitted. Cut-off read from the data, not from the text of the source: active = normalized growth mostly below about 0.91 (no sharp cut-off); inconclusive = no clear call, values can overlap the other calls; inactive = mostly above about 0.92. The list shows a part of the results. Some structures have more than one record in an assay (separate samples or runs), and their calls can disagree.", "data": [{"smiles": "CN(C)CCCN1c2ccccc2Sc2ccc(C(F)(F)F)cc21", "values": [{"measurement": "normalized growth", "setting": "locus YAL013W, strain DEP1, stronger effect = lower value", "value": "0.982 (inactive) and 0.939 (inactive)"}, {"measurement": "normalized growth", "setting": "locus YAL021C, strain ccr4, stronger effect = lower value", "value": "0.799 (active)"}, {"measurement": "normalized growth", "setting": "locus YAL026C, strain drs2, stronger effect = lower value", "value": "0.329 (active)"}, {"measurement": "normalized growth", "setting": "locus YAL030W, strain snc1, stronger effect = lower value", "value": "1.01 (inactive)"}, {"measurement": "normalized growth", "setting": "locus YAL040C, strain CLN3, stronger effect = lower value", "value": "0.99 (inactive)"}, {"measurement": "normalized growth", "setting": "locus YBL061C, strain skt5, stronger effect = lower value", "value": "1.02 (inactive)"}, {"measurement": "normalized growth", "setting": "locus YBR009C, strain hhf1, stronger effect = lower value", "value": "0.961 (inactive)"}, {"measurement": "normalized growth", "setting": "locus YBR021W, strain FUR4, stronger effect = lower value", "value": "1.04 (inactive)"}, {"measurement": "normalized growth", "setting": "locus YBR023C, strain chs3, stronger effect = lower value", "value": "0.999 (inactive)"}, {"measurement": "normalized growth", "setting": "locus YBR171W, strain sec66, stronger effect = lower value", "value": "1.03 (inactive)"}, {"measurement": "normalized growth", "setting": "locus YBR229C, strain ROT2, stronger effect = lower value", "value": "0.955 (inactive)"}, {"measurement": "normalized growth", "setting": "locus YBR231C, strain swc5, stronger effect = lower value", "value": "1.04 (inactive)"}, {"measurement": "normalized growth", "setting": "locus YBR279W, strain paf1, stronger effect = lower value", "value": "1.01 (inactive)"}, {"measurement": "normalized growth", "setting": "locus YCL011C, strain gbp2, stronger effect = lower value", "value": "1.01 (inactive)"}, {"measurement": "normalized growth", "setting": "locus YCL016C, strain dcc1, stronger effect = lower value", "value": "1.01 (inactive)"}, {"measurement": "normalized growth", "setting": "locus YCL029C, strain bik1, stronger effect = lower value", "value": "0.968 (inactive)"}, {"measurement": "normalized growth", "setting": "locus YCL061C, strain MRC1 (second series), stronger effect = lower value", "value": "0.987 (inactive)"}, {"measurement": "normalized growth", "setting": "locus YCL061C, strain MRC1, stronger effect = lower value", "value": "1.02 (inactive)"}, {"measurement": "normalized growth", "setting": "locus YCL069W, strain vba3, stronger effect = lower value", "value": "1.01 (inactive)"}, {"measurement": "normalized growth", "setting": "locus YCR088W, strain abp1, stronger effect = lower value", "value": "1.02 (inactive)"}, {"measurement": "normalized growth", "setting": "locus YDL005C, strain med2, stronger effect = lower value", "value": "1.06 (inactive)"}, {"measurement": "normalized growth", "setting": "locus YDL035C, strain GPR1, stronger effect = lower value", "value": "0.983 (inactive)"}, {"measurement": "normalized growth", "setting": "locus YDL040C, strain nat1, stronger effect = lower value", "value": "1.01 (inactive)"}, {"measurement": "normalized growth", "setting": "locus YDL074C, strain BRE1, stronger effect = lower value", "value": "1.01 (inactive)"}, {"measurement": "normalized growth", "setting": "locus YDL101C, strain DUN1, stronger effect = lower value", "value": "0.981 (inactive)"}, {"measurement": "normalized growth", "setting": "locus YDL134C, strain PPH21, stronger effect = lower value", "value": "0.99 (inactive)"}, {"measurement": "normalized growth", "setting": "locus YDL185W, strain tfp1, stronger effect = lower value", "value": "0.963 (inactive)"}, {"measurement": "normalized growth", "setting": "locus YDL192W, strain arf1, stronger effect = lower value", "value": "0.963 (inactive)"}, {"measurement": "normalized growth", "setting": "locus YDR001C, strain nth1, stronger effect = lower value", "value": "1.02 (inactive)"}, {"measurement": "normalized growth", "setting": "locus YDR069C, strain doa4, stronger effect = lower value", "value": "0.846 (active)"}, {"measurement": "normalized growth", "setting": "locus YDR101C, strain arx1, stronger effect = lower value", "value": "0.994 (inactive)"}, {"measurement": "normalized growth", "setting": "locus YDR137W, strain rgp1, stronger effect = lower value", "value": "1.25 [resistant] (active)"}, {"measurement": "normalized growth", "setting": "locus YDR150W, strain NUM1, stronger effect = lower value", "value": "0.978 (inactive) and 0.989 (inactive)"}, {"measurement": "normalized growth", "setting": "locus YDR159W, strain sac3, stronger effect = lower value", "value": "1.07 (inactive)"}, {"measurement": "normalized growth", "setting": "locus YDR162C, strain NBP2, stronger effect = lower value", "value": "0.971 (inactive)"}, {"measurement": "normalized growth", "setting": "locus YDR195W, strain ref2", "value": "1.27 [resistant] (active)"}, {"measurement": "normalized growth", "setting": "locus YDR297W, strain sur2, stronger effect = lower value", "value": "1.02 (inactive)"}, {"measurement": "normalized growth", "setting": "locus YDR318W, strain mcm21, stronger effect = lower value", "value": "1 (inactive)"}, {"measurement": "normalized growth", "setting": "locus YDR334W, strain swr1, stronger effect = lower value", "value": "1.02 (inactive)"}, {"measurement": "normalized growth", "setting": "locus YDR335W, strain msn5, stronger effect = lower value", "value": "1.02 (inactive)"}, {"measurement": "normalized growth", "setting": "locus YDR363W, strain ESC2, stronger effect = lower value", "value": "0.896 (inactive)"}, {"measurement": "normalized growth", "setting": "locus YDR388W, stronger effect = lower value", "value": "0.986 (inactive)"}, {"measurement": "normalized growth", "setting": "locus YDR392W, strain spt3, stronger effect = lower value", "value": "1.22 [resistant] (active)"}, {"measurement": "normalized growth", "setting": "locus YDR502C, strain sam2, stronger effect = lower value", "value": "0.992 (inactive)"}, {"measurement": "normalized growth", "setting": "locus YEL003W, strain gim4, stronger effect = lower value", "value": "1 (inactive)"}, {"measurement": "normalized growth", "setting": "locus YEL037C, strain rad23, stronger effect = lower value", "value": "1.01 (inactive)"}, {"measurement": "normalized growth", "setting": "locus YEL061C, strain CIN8 (second series), stronger effect = lower value", "value": "1.01 (inactive)"}, {"measurement": "normalized growth", "setting": "locus YEL061C, strain CIN8, stronger effect = lower value", "value": "0.989 (inactive)"}, {"measurement": "normalized growth", "setting": "locus YER002W, strain NOP16, stronger effect = lower value", "value": "1.04 (inactive)"}, {"measurement": "normalized growth", "setting": "locus YER015W, strain faa2, stronger effect = lower value", "value": "1.01 (inactive)"}, {"measurement": "normalized growth", "setting": "locus YER016W, strain bim1, stronger effect = lower value", "value": "1.02 (inactive)"}, {"measurement": "normalized growth", "setting": "locus YER110C, stronger effect = lower value", "value": "0.961 (inactive)"}, {"measurement": "normalized growth", "setting": "locus YER111C, strain swi4, stronger effect = lower value", "value": "1.01 (inactive)"}, {"measurement": "normalized growth", "setting": "locus YER155C, strain BEM2 (second series), stronger effect = lower value", "value": "1.06 (inactive)"}, {"measurement": "normalized growth", "setting": "locus YER155C, strain BEM2, stronger effect = lower value", "value": "1 (inactive)"}, {"measurement": "normalized growth", "setting": "locus YER167W, strain BCK2, stronger effect = lower value", "value": "0.997 (inactive)"}, {"measurement": "normalized growth", "setting": "locus YFR010W, strain ubp6, stronger effect = lower value", "value": "0.831 (active)"}, {"measurement": "normalized growth", "setting": "locus YGL078C, strain dbp3, stronger effect = lower value", "value": "0.985 (inactive)"}, {"measurement": "normalized growth", "setting": "locus YGL086W, strain mad1, stronger effect = lower value", "value": "0.998 (inactive)"}, {"measurement": "normalized growth", "setting": "locus YGL167C, strain pmr1, stronger effect = lower value", "value": "1.02 (inactive)"}, {"measurement": "normalized growth", "setting": "locus YGL173C, strain kem1, stronger effect = lower value", "value": "0.996 (inactive)"}, {"measurement": "normalized growth", "setting": "locus YGL227W, strain vid30, stronger effect = lower value", "value": "1.03 (inactive)"}, {"measurement": "normalized growth", "setting": "locus YGL240W, strain doc1, stronger effect = lower value", "value": "1.05 (inactive)"}, {"measurement": "normalized growth", "setting": "locus YGL248W, strain PDE1, stronger effect = lower value", "value": "0.983 (inactive)"}, {"measurement": "normalized growth", "setting": "locus YGL253W, strain hxk2, stronger effect = lower value", "value": "1 (inactive)"}, {"measurement": "normalized growth", "setting": "locus YGR078C, strain PAC10, stronger effect = lower value", "value": "1.01 (inactive)"}, {"measurement": "normalized growth", "setting": "locus YGR135W, strain pre9, stronger effect = lower value", "value": "0.982 (inactive)"}, {"measurement": "normalized growth", "setting": "locus YGR229C, strain SMI1, stronger effect = lower value", "value": "0.976 (inactive) and 0.395 (active)"}, {"measurement": "normalized growth", "setting": "locus YGR252W, strain gcn5, stronger effect = lower value", "value": "0.989 (inactive)"}, {"measurement": "normalized growth", "setting": "locus YHR013C, strain ard1, stronger effect = lower value", "value": "0.939 (inactive)"}, {"measurement": "normalized growth", "setting": "locus YHR027C, strain rpn1, stronger effect = lower value", "value": "1.01 (inactive)"}, {"measurement": "normalized growth", "setting": "locus YHR030C, strain SLT2, stronger effect = lower value", "value": "0.991 (inactive) and 1 (inactive)"}, {"measurement": "normalized growth", "setting": "locus YHR079C, strain IRE1 (second series), stronger effect = lower value", "value": "0.975 (inactive)"}, {"measurement": "normalized growth", "setting": "locus YHR079C, strain IRE1, stronger effect = lower value", "value": "0.991 (inactive)"}, {"measurement": "normalized growth", "setting": "locus YHR094C, strain hxt1, stronger effect = lower value", "value": "0.981 (inactive)"}, {"measurement": "normalized growth", "setting": "locus YHR129C, strain ARP1, stronger effect = lower value", "value": "1 (inactive)"}, {"measurement": "normalized growth", "setting": "locus YHR142W, strain chs7, stronger effect = lower value", "value": "0.958 (inactive)"}, {"measurement": "normalized growth", "setting": "locus YHR200W, strain rpn10, stronger effect = lower value", "value": "0.988 (inactive)"}, {"measurement": "normalized growth", "setting": "locus YIL066C, strain RNR3, stronger effect = lower value", "value": "0.973 (inactive)"}, {"measurement": "normalized growth", "setting": "locus YIL073C, strain SPO22, stronger effect = lower value", "value": "0.942 (inactive)"}, {"measurement": "normalized growth", "setting": "locus YIL125W, strain kgd1, stronger effect = lower value", "value": "0.974 (inactive)"}, {"measurement": "normalized growth", "setting": "locus YIR030C, strain dcg1, stronger effect = lower value", "value": "0.974 (inactive)"}, {"measurement": "normalized growth", "setting": "locus YJL092W, strain hpr5, stronger effect = lower value", "value": "1.01 (inactive)"}, {"measurement": "normalized growth", "setting": "locus YJL095W, strain BCK1 (second series), stronger effect = lower value", "value": "0.968 (inactive)"}, {"measurement": "normalized growth", "setting": "locus YJL095W, strain BCK1, stronger effect = lower value", "value": "1.02 (inactive) and 0.998 (inactive)"}, {"measurement": "normalized growth", "setting": "locus YJL115W, strain asf1, stronger effect = lower value", "value": "1.03 (inactive)"}, {"measurement": "normalized growth", "setting": "locus YJL129C, strain trk1, stronger effect = lower value", "value": "1.03 (inactive)"}, {"measurement": "normalized growth", "setting": "locus YJL134W, strain LCB3, stronger effect = lower value", "value": "0.987 (inactive)"}, {"measurement": "normalized growth", "setting": "locus YJL154C, strain vps35, stronger effect = lower value", "value": "1.01 (inactive)"}, {"measurement": "normalized growth", "setting": "locus YJL164C, strain tpk1, stronger effect = lower value", "value": "0.921 (inactive)"}, {"measurement": "normalized growth", "setting": "locus YJL166W, strain qcr8, stronger effect = lower value", "value": "0.951 (inactive)"}, {"measurement": "normalized growth", "setting": "locus YJL168C, strain set2, stronger effect = lower value", "value": "0.978 (inactive)"}, {"measurement": "normalized growth", "setting": "locus YJL187C, strain SWE1 (second series), stronger effect = lower value", "value": "0.992 (inactive)"}, {"measurement": "normalized growth", "setting": "locus YJL187C, strain SWE1, stronger effect = lower value", "value": "1.01 (inactive)"}, {"measurement": "normalized growth", "setting": "locus YJR043C, strain POL32, stronger effect = lower value", "value": "1 (inactive)"}]}]}
